BJeLR lethal: MLPCN primary cell-based screen for lethality selective to Ras in HRASV12 cells; BJeLR (HRASV12) viability, CellTiter-Glo ATP luminescence, 48 h; AID 1554, 2009; inhibition, % (no concentration beside the values); actives 0.17% (n = 300,000); in the data active = inhibition above about 50%
PrPC TRFRET: inhibitors of human cell surface prion protein PrPC, primary screen, cell-based, TR-FRET; inhibition, % at 13.8 µM; Major prion protein (Homo sapiens), P04156; actives 0.43% (n = 370,000); TR-FRET read-out; in the data active = inhibition above about 24%
SARS 3CLpro inh: SARS-CoV 3CLpro protease inhibitors, primary screen, biochemical, quenched FRET | Replicase polyprotein 1ab (Severe acute respiratory syndrome coronavirus), P0C6X7 | recombinant SARS-CoV 3CLpro, quenched FRET peptide cleavage | inhibition, % at 6 µM | actives 0.14% (n = 290,000); in the data active = inhibition above about 12%
DUSP3 inh: VHR1 phosphatase inhibitors, primary screen, biochemical, absorbance, uHTS; actives 0.52% (n = 290,000); inhibition, % at 13.3 µM; recombinant VHR phosphatase, pNPP absorbance; in the data active = inhibition above about 50%
Target sequence (P51452 whole entry, looked up): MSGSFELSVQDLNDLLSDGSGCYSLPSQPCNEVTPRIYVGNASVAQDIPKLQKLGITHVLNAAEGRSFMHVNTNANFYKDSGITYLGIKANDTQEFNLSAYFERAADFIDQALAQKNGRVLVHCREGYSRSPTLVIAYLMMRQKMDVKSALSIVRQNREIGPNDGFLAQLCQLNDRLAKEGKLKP
Of the large screens only hits and unclear results are named; the others gave an inactive call. Compounds with a hit are over-represented: about 1.1% of the library has one in this group of screens.

CNC(=O)c1c(NC(=O)c2ccc(S(=O)(=O)N3CCCCC3)cc2)sc2c1CCN(C(C)C)C2	none
Cn1c(CCCNC(=O)c2ccco2)nc2ccccc21	none (no result: BJeLR lethal, SARS 3CLpro inh, DUSP3 inh)
CCn1c2ccccc2c2cc(NC(=O)COC(=O)c3cccc(F)c3F)ccc21	none (no result: BJeLR lethal, SARS 3CLpro inh, DUSP3 inh)
CC(=O)c1sc(Nc2ccc3c(c2)OCO3)nc1C	none (no result: BJeLR lethal, SARS 3CLpro inh, DUSP3 inh)
CC(=O)Nc1nc(C)c(C(C)=O)s1	none
CCN(CC)c1ccc(/C=N/Nc2nc3ccccc3[nH]2)cc1	PrPC TRFRET 37
COc1ccc(CC(=O)Nc2ccc(N3CCCC3)c(C)c2)cc1	DUSP3 inh 50
CCOc1ccccc1CN1CCNC(=O)C1CC(=O)NCCCn1cccn1 (stereo unspecified)	DUSP3 inh 51.2
O=C(CCl)N(CCCNC(=O)C(F)(F)F)c1ccc([N+](=O)[O-])cc1	BJeLR lethal 115.6
Cc1cc(C)cc(N=C2NC(=O)CS2)c1	DUSP3 inh 58.7
Cc1ccc(NC(=O)Cn2ncc3c([nH]c4ccccc43)c2=O)cc1Cl	DUSP3 inh 57.7
COc1ccc(/C=N/NC(=O)c2[nH]c3ccc(Br)cc3c2-c2ccccc2)cc1	BJeLR lethal 55.1
CCN(CC)CCNC(=O)Cc1c(C(=O)O)n(CC)c2ccccc12	none
O=C(NC1CCCCC1)c1cc2c(cc1Cl)N1CCCCCC1=NS2(=O)=O	none (no result: BJeLR lethal, SARS 3CLpro inh, DUSP3 inh)
CCCCCCCCN1C(=O)N2Cc3ccc(C)cc3C2CS1(=O)=O (stereo unspecified)	none (no result: BJeLR lethal, SARS 3CLpro inh, DUSP3 inh)
COc1ccc(C(=O)Nc2ccc(C(=O)O)cc2NC(=O)c2ccc(OC)cc2)cc1	none
Cc1ccc(CNC(=O)c2ccccc2NC(=O)CN2CCN(C)CC2)cc1	DUSP3 inh 56
C/C=C/c1ccccc1OCCCN1CCC(C(O)(c2ccccc2)c2ccccc2)CC1	none (no result: BJeLR lethal, SARS 3CLpro inh, DUSP3 inh)
COc1ccc(C)cc1S(=O)(=O)N1CCN(C(=O)c2ncoc2-c2ccc(F)cc2)CC1	DUSP3 inh 52.9
CCCC/C=C1/[C@@H](CC)N(Cc2ccc(OC)cc2OC)C2=N[C@@H](c3ccccc3)CC(=O)N21	none (no result: BJeLR lethal, SARS 3CLpro inh, DUSP3 inh)
CSC1=NC(C(Cl)(Cl)Cl)N=C(c2ccc(C)cc2)N1 (stereo unspecified)	BJeLR lethal 56.0
COc1ccc(/C(O)=C2/C(=O)C(=O)N(c3ccccn3)C2c2ccc(F)cc2)cc1 (stereo unspecified)	none
O=C(Nc1ccccc1-c1nc2ccccc2[nH]1)c1ccc(S(=O)(=O)N2CCCCC2)cc1	DUSP3 inh 50
COc1cccc(-c2noc(CCC(=O)NCCc3ccccc3)n2)c1	DUSP3 inh 58.2
COc1cccc(CNCC(O)COc2ccc(C(=O)c3ccccc3)cc2)c1 (stereo unspecified)	DUSP3 inh 52.0
O=C(Nc1ccc2ccccc2c1)OC1CCS(=O)(=O)C1 (stereo unspecified)	none (no result: BJeLR lethal, SARS 3CLpro inh, DUSP3 inh)
CC(=O)O[C@H]1C(=O)[C@@]2(C)C([C@H](OC(=O)c3ccccc3)[C@]3(O)C[C@H](OC(=O)[C@H](O)[C@@H](NC(=O)c4ccccc4)c4ccccc4)C(C)=C1C3(C)C)[C@]1(OC(C)=O)CO[C@@H]1C[C@H]2O (stereo partly specified)	none
Cc1ccc(C(=O)N/C(=C\c2ccc(-c3cccc([N+](=O)[O-])c3)o2)C(=O)NCCCN(C)C)cc1	DUSP3 inh 53.9
COC(=O)c1cc(OC)c(OC)cc1N=CC1=C(O)CC(C)(C)CC1=O	DUSP3 inh 54.7
C[C@@H]1CN([C@@H](C)CO)C(=O)CCCn2cc(nn2)CO[C@H]1CN(C)C(=O)Nc1cccc2ccccc12	none (no result: BJeLR lethal, SARS 3CLpro inh, DUSP3 inh)
Cc1ccc2cc(C(c3nnnn3Cc3ccccc3)N3CCc4ccccc43)c(=O)[nH]c2c1C (stereo unspecified)	PrPC TRFRET 26.0
O=C(/C=C/c1cccs1)Nc1ccc(Br)cn1	BJeLR lethal 53.3
COC(=O)c1ccccc1C(=O)c1c(C)cc(C)cc1C	none (no result: BJeLR lethal, SARS 3CLpro inh, DUSP3 inh)
COc1ccc([N+](=O)[O-])cc1NC(=O)Cn1ccsc1=N	DUSP3 inh 51
CCC(=O)Nc1c2c(nn1-c1ccccc1C)CSC2	none
CCN1CCCC1CNC(=O)c1cn(C)c2ccc(S(=O)(=O)N3CCCCCC3)cc2c1=O (stereo unspecified)	DUSP3 inh 51 (no result: BJeLR lethal)
CCS(=O)(=O)NCCc1cc2c(OC)ccc(OC)c2[nH]c1=O	DUSP3 inh 53
COCCn1nnnc1CN(CCc1ccc(OC)c(OC)c1)Cc1cc2ccc(C)cc2[nH]c1=O	DUSP3 inh 52
CCOC(=O)NNC(=O)c1[nH]c2ccc(Br)cc2c1-c1ccccc1	DUSP3 inh 54.7
Nc1nc(CCl)nc(Nc2ccc3ccccc3c2)n1	BJeLR lethal 114
CCCNC(=O)c1cc2c(c(-c3cccc(-c4ccccc4F)c3)n1)[C@H](CCO)N(C(=O)CC1CC1)C2	none (no result: BJeLR lethal, SARS 3CLpro inh, DUSP3 inh)
CCc1ccccc1NC(=O)c1ccc2nc(N3CCOCC3)sc2c1	none
CN(C)C(CNc1ccc(S(C)(=O)=O)cc1[N+](=O)[O-])c1ccccc1 (stereo unspecified)	none
CCC1CCCCN1CCCNC(=O)c1cn(CC)c2ccc(S(=O)(=O)N(C)C3CCCCC3)cc2c1=O (stereo unspecified)	DUSP3 inh 51
Cc1c(C(=O)NCCO)sc2nc3n(c(=O)c12)CCC3	none
O=C(O)Cn1c(-c2ccccc2)nc2ccccc21	DUSP3 inh 50.8
Cc1c(NC(=O)[C@@H](NC(=O)c2ccc(Cl)c([N+](=O)[O-])c2)C(C)C)c(=O)n(-c2ccccc2)n1C	none (no result: BJeLR lethal, SARS 3CLpro inh, DUSP3 inh)
C=CCCC(=O)N1CCC(n2nccc2NC(=O)CCCc2ccccc2)CC1	none
O=C1/C(=C/c2ccc(N3CCCC3)cc2)NC(=S)N1C1CC1	DUSP3 inh 51.6
C=C1[C@@H](C)C2[C@H](Cc3ccccc3)NC(=O)[C@]23OC(=O)CC[C@H](O)CCC[C@H](C)C/C=C/[C@H]3[C@@H]1O (stereo partly specified)	none (no result: PrPC TRFRET, SARS 3CLpro inh)
O=C(NC1CCCCC1)N(Cc1nc2ccccc2c(=O)[nH]1)C1CCCCC1	none
O=[N+]([O-])c1cccc(/C=N/N=C\c2ccccc2)c1	DUSP3 inh 60
O=C(/C=C/c1cccs1)Nc1cccc(NC(=O)/C=C/c2cccs2)n1	none
NC(=O)c1cc2c3ccccc3ccn2c1-c1ccccc1	DUSP3 inh 64
CCCCOCCCNC(=O)C[C@@H]1C(=O)N(Cc2ccc(OC)cc2)/C2=C/CCCCC[C@@]21C(=O)OCC	none (no result: BJeLR lethal, SARS 3CLpro inh, DUSP3 inh)
O=C1CSC(c2ccc([N+](=O)[O-])cc2)N1c1ccc(O)cc1 (stereo unspecified)	DUSP3 inh 56.9
CC1CCCN(CCCNC(=O)c2ccc(CS(=O)(=O)c3c(Cl)cccc3Cl)o2)C1 (stereo unspecified)	DUSP3 inh 56.3
O=C(c1ccccc1)c1ccc(OCC(O)CNCc2ccc(Cl)cc2)cc1 (stereo unspecified)	none
Clc1ccc(-n2ncc3c(NCc4cccs4)ncnc32)cc1	none (no result: DUSP3 inh)
